Rows were chosen to be rich in hits. Some 17% of all compounds tested hit in one or more screens of this group.
HT1080NT lethal: kills 2HG-producing HT-1080-NT fibrosarcoma cells; AID 686970; Potency, µM (series often up to 46.1 µM), usual class: cytotoxic; HT-1080-NT fibrosarcoma viability, CellTiter-Glo ATP luminescence, 48 h; actives 1.6% (n = 360,000);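 also: NT is the 2HG producing partner of a matched IDH1 knockdown line; nearly all actives have a fitted effect of over 55% in size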
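Compounds were tested in concentration-response format on HT-1080-NT cells for 48 hours at 37 degrees C. Cell viability came from CellTiter-Glo luminescence; curves were classified by r2, response magnitude and activity.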
HT1080 IDH1KD tx: toxicity to HT-1080 IDH1 knockdown cells (counter line); HT-1080 IDH1 knockdown viability, ATP luminescence, 48 h; actives 2% (n = 360,000); Potency, µM (titrated, usually from 46.1 µM), actives largely listed as cytotoxic
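Using the IDH1-knockdown HT-1080 line run in the same batch and compound series as the NT line, viability after 48 h at 37 °C was determined by CellTiter-Glo luminescence and expressed as % activity.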
DT40 TDP1 no CPT: qHTS for Inhibitors of human tyrosyl-DNA phosphodiesterase 1 (TDP1): qHTS in cells in absence of CPT | DT40 Tdp1-/- hTDP1 cells, no CPT, ATP luminescence, 48 h | Potency, µM (highest dose often 46.2 µM), usual class: inhibitors | actives 15% (n = 420,000) | AID 686978, 2013; also: nearly all actives have a fitted effect of over 55% in size
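DT40 Tdp1-/-;hTDP1 cells, no CPT (DMSO vehicle only), 400 cells/well; compounds pin-transferred; ≥48 hr, 37 °C; CellTiter-Glo 30 min RT dark, luminescence read.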
TGFb SMAD3 inh: blocks TGF-b signaling | HepG2 CAGA-GFP TGF-b/SMAD3 reporter, GFP fluorescence, 18 h; TGF-beta stimulated, 500 pg/mL final | Potency, µM (titrated, usually from 46.1 µM), actives largely listed as inhibitors | actives 1.2% (n = 410,000) | AID 588855; also: nearly all actives have a fitted effect of over 65% in size
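Inhibition of TGF-beta-driven CAGA-GFP reporter expression in HEPG2 cells is measured by cellular GFP fluorescence after 18 h stimulation with 500 pg/mL recombinant TGF-beta in 1% FBS medium at 37 degrees C.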
HepG2 viability: counter-screen for TGF-b inhibitors: cytotoxicity in HepG2 cells | HepG2 CAGA-GFP viability, ATP luminescence, 18 h | Potency, µM (top dose mostly 46.1 µM), usual class: cytotoxic | actives 0.76% (n = 410,000) | AID 588856
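HepG2 CAGA-GFP cells (1000/well, DMEM with 1% FBS) received compound, then TGF-beta at 500 pg/mL final, and were incubated 18 hours at 37 degrees C. Viability was read by CellTiter-Glo luminescence. Media-only wells were set as complete cell-killing and DMSO as no toxicity.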
DT40 TDP1 CPT: growth inhibition of DT40 Tdp1-/-;hTDP1 cells with camptothecin (screen for TDP1 inhibitors). chicken DT40 Tdp1-/-;hTDP1 cells + 20 nM CPT, ATP luminescence, 48 h. Potency, µM (doses to about 46.2 µM), usual class: inhibitors. actives 12% (n = 420,000); also: nearly all actives have a fitted effect of over 55% in size
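Chicken DT40 Tdp1-/- cells complemented with human TDP1, 400 cells/well, exposed to compounds plus 20 nM camptothecin for at least 48 h at 37 C; viability read as ATP content by CellTiter-Glo luminescence.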
A number is an active result; n = inactive; u = inconclusive; x = no result given; ! = not confirmed by another sample; [ ] = another dose, or the depositor's remark. Calls follow the shape of the dose curve; as a rule, active = well fitted curve in the direction sought with a large enough effect; inconclusive = small, poorly fitted or top-dose-only effect, or another doubt; inactive = no such curve, though single readings can be large; an effect the other way counts as inactive or inconclusive.

SMILES	HT1080NT lethal	HT1080 IDH1KD tx	DT40 TDP1 no CPT	TGFb SMAD3 inh	HepG2 viability	DT40 TDP1 CPT
CCOc1ccccc1-c1cc(NC)ncn1	n	n	n	n	n	n
CCOC(=O)c1c(C)[nH]c(C(=O)OCC(=O)NCc2ccco2)c1C	n	n	23µM	n	n	18µM
Cn1cccc1C(=O)N1CCC2(CCN(C(=O)Nc3cccc(F)c3)CC2)CC1	x	x	u	x	x	23.1µM
COc1ccc(NC(=O)CN(C)S(=O)(=O)c2ccc3c(c2)c(=O)n(C)c(=O)n3C)cc1	n	n	u	u	n	u
C=CCN1CCc2nc(N)sc2CC1	n	n	n	n	n	n
C[C@@H]1CN(Cc2ccc3c(c2)CN(Cc2cccn2-c2cccnc2)CCO3)C[C@H](C)O1	x	x	15µM	x	x	n[9.04 µM]
C=CCOc1nc2c(c(=O)n(Cc3ccc(Cl)cc3)c(=O)n2C)n1C	n	n	12µM	n	n	u
CC(C)C1C(=O)N(Cc2cn(CC3CCCCC3)nn2)CCS(=O)(=O)N1Cc1ccc(-c2ccccc2)cc1 (centres undefined)	n	u	4.11µM	u	n	13µM
Cc1ccc(SC[C@H](Cc2ccccc2)N2CCN(CC(C)C)CCC2=O)cc1	n	n	18.4µM	u	n	u
CCCCNC(=O)N1CCCC(C(=O)c2cc(C)c(OC)c(C)c2)C1 (centres undefined)	n	n	16µM	n	n	u
COc1cc(/C=N/NC(=O)c2ccncc2)ccc1OC(=O)c1cccc(Br)c1	n	n	u	n	n	n
CC1(C)CC(=O)N(CC(=O)NCc2ccc(F)cc2)c2ccccc2S1(=O)=O	n	n	n	n	n	n
CC(NC(=O)c1ccccc1F)c1nnc(SCC(=O)Nc2nnc(C3CC3)s2)n1C (centres undefined)	n	n	n	n	n	n
O=C(NC1CCCCC1)c1ccc(CSc2nc3ccncc3n2Cc2cccc(F)c2)cc1	x	x	18µM	u	n	u
CC1(C(=O)NCc2ccccc2)CN(S(C)(=O)=O)CC(=O)N1C1CC1 (centres undefined)	n	n	n	x	x	n
CC(CCCC(C)(C)O)CC1C2=C(CCCC2=O)OC2=C1C(=O)CCC2 (centres undefined)	u	n	n	n	n	n
Cc1cc(O)c2c(c1)CC1C3CCC4CC(=O)CCC4(C)C3CC(=O)C21C (centres undefined)	n	n	11.6µM	n	n	18.4µM
CC1=C(C(=O)Nc2ccc(C)cc2C)C(c2cccs2)n2nc(SCc3cccc(C)c3)nc2N1 (centres undefined)	x	x	18µM	n	n	21µM
O=C1CN(C(=O)c2cc([N+](=O)[O-])ccc2Cl)C(c2ccc(F)cc2)c2cc(F)ccc2N1 (centres undefined)	n	n	15µM	n	n	u
CCc1nc(NCCN2CCOCC2)c(C#N)c2c1CCCC2	n	n	n	n	n	3.3µM
Cc1ccc(F)c(S(=O)(=O)NC(=O)C2(C)CCN2C(=O)Cc2cccs2)c1 (centres undefined)	n	n	n	n	n	n
COc1ccc(/C=N/NC(=O)c2cc(OC)c(OC)c(OC)c2)cc1CN1CCc2cc(OC)c(OC)cc2C1C (centres undefined)	u	13µM	u	u	n	u
Cc1ccc(-c2cc(O)cc3sc(=O)oc23)cc1C	u	n	21µM	u	n	u
COc1ccc(CNC(=O)Cn2ccc3cc(S(=O)(=O)N4CCCC4)ccc32)c(OC)c1	x	x	u	n	n	n
CC1CCCN(C(=O)CCc2ccccc2)C1 (centres undefined)	n	n	n	n	n	n
SMILES	HT1080NT lethal	HT1080 IDH1KD tx	DT40 TDP1 no CPT	TGFb SMAD3 inh	HepG2 viability	DT40 TDP1 CPT
CC(=O)Nc1ccc(N=C(C2=C(O)c3ccccc3C2=O)c2ccccc2)cc1	n	u	u	n	n	3.3µM
COc1ccc(-c2cc(-c3cccs3)c(C#N)c(SCC(=O)NCc3ccco3)n2)cc1	2.9µM	2.3µM	2.3µM	n	n	1.8µM
Cc1ccc(C2c3c(-c4ccccc4O)n[nH]c3C(=O)N2CCc2ccccc2)cc1 (centres undefined)	x	x	n	11µM	n	u
Cc1nc2c(c(C)c1CCC(=O)Nc1ccc(F)cc1)c(=O)n(C)c(=O)n2C	x	x	13µM	n	n	u
CCCC(=O)Nc1ccc(-c2csc(-c3cccnc3)n2)cc1	n	n	16µM	n	n	u
CCc1ccccc1NC(=O)Cn1nc(N2CCN(c3ccccc3OC)CC2)ccc1=O	x	x	13µM	n	n	u
CC1CCCCN1CC(=O)Nc1ccc2c(c1)OCO2 (centres undefined)	n	n	n	n	n	n
CCOc1ccccc1N(C(=O)Nc1ccc(Cl)cc1)C1=NCCS1	n	n	u	n	n	n
O=C(CNC(=O)c1ccc(Cl)c([N+](=O)[O-])c1)OCN1C(=O)c2ccccc2C1=O	n	n	n	n	n	n
CN1c2ccccc2C(C)(C)C12C=Cc1cc(O)ccc1O2 (centres undefined)	u	u	16µM	u	n	13µM
O=C(CSC1=Nc2ccccc2N=C(c2ccc(F)cc2)C1)Nc1cc(F)ccc1F	x	x	u	n	n	u
Cc1cccc(NC(=O)CN2C(=O)N/C(=C/c3cc(C)n(-c4cccnc4)c3C)C2=O)c1	n	n	u	n	n	n
Cc1nc(Nc2ccc(Cl)cc2)cc(-c2ccccc2)n1	x	x	n	u	n	23µM
CC1=C(C#N)C(NC(=O)c2cccc(Cl)c2)(C(F)(F)F)C(=O)N1 (centres undefined)	n	n	n	u	n	n
COc1ccc(CN2C(=O)C(CC(=O)NCC3CCCCC3)CC(C(=O)N3CCOCC3)=C2C)cc1 (centres undefined)	n	n	n	n	n	n
CN1CCN(S(=O)(=O)c2cccc(C(=O)NCCOc3ccccc3F)c2)CC1	n	n	n	n	n	n
Cc1ccc(CN2CCN(/N=C/c3cccnc3)CC2)cc1	n	n	n	n	n	n
CCc1ccc(C(C)NC(=S)NC2CCCCC2)cc1 (centres undefined)	n	n	u	u	n	u
COc1ccc2[nH]c(=O)c(CN(C(=O)c3cccc(Cl)c3)c3cccc(C)c3)cc2c1	x	x	18µM	n	n	16µM
CCOC(=O)c1c(C)[nH]c(C)c1S(=O)(=O)NCC(=O)Nc1cc(C)ccc1OC	x	x	n	n	n	u
CCCCNC(=O)C1(C)CCCCN1C(=O)c1c(F)ccc(C)c1F (centres undefined)	n	n	n	n	n	n
FC(F)Sc1ccc(-n2c(-c3ccc(Cl)cc3)c[n+]3c2CCC3)cc1	u	u	15µM	n	n	12µM
CC(=O)NCCC(=O)N1CCCC(C(=O)c2ccc3c4c(cccc24)CC3)C1 (centres undefined)	n	n	u	n	n	u
CC(=O)C1=C(O)C(=O)N(c2cccc(Br)c2)C1c1ccccc1Cl (centres undefined)	n	n	n	n	n	n

Screens as filed in PubChem.
